PubChem BioAssay (NCI)
Compounds without any hit were thinned out: in the full panel of roughly 79,000, 15% have a hit. Rule as the data show it: active = growth inhibition above about 70%; inactive = the rest.

Columns and labels:
[1] = NCI Yeast Anticancer Drug Screen. Data for the rad50 strain (AID 155);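 also: 0% = growth of vehicle-only cultures of the same strain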; conditions: S. cerevisiae rad50 strain growth inhibition, hits give high values; at 50.0 µM unless noted
Summary of the method: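 DNA repair mutant yeast, compound exposure, growth read-out; inhibition is taken relative to vehicle.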

[2] = NCI Yeast Anticancer Drug Screen. Data for the mec2-1 strain (AID 157); conditions: S. cerevisiae mec2-1 strain, hits give high values; at 50.0 µM unless noted
Summary of the method: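 mec2-1 yeast strain, carrying an alteration in DNA damage repair or cell cycle control, was exposed to compounds; growth inhibition was measured relative to vehicle-treated controls.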

[3] = NCI Yeast Anticancer Drug Screen. Data for the sgs1 mgt1 strain (AID 161);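 also: 0% = growth of cultures given vehicle only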; conditions: S. cerevisiae sgs1 mgt1 strain, hits give high values; at 50.0 µM unless noted
Summary of the method: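 This yeast growth screen uses a strain with defined DNA-repair lesions; compound-treated growth is compared with vehicle-treated growth.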

[4] = NCI Yeast Anticancer Drug Screen. Data for the cln2 rad14 strain (AID 165);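 also: 0% = growth equal to vehicle treated cultures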; conditions: S. cerevisiae cln2 rad14 strain, hits give high values; at 50.0 µM unless noted
Summary of the method: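 Yeast carrying cln2 and rad14 alterations (cell cycle control and DNA damage repair) were exposed to compounds. Growth inhibition was measured against vehicle-treated controls.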

[5] = NCI Yeast Anticancer Drug Screen. Data for the bub3 strain (AID 167); conditions: S. cerevisiae bub3 mutant strain, hits give high values; at 50.0 µM unless noted
Summary of the method: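 In this screen, a yeast mutant lacking normal mitotic checkpoint function is challenged with compound. Relative growth versus vehicle gives the inhibition value.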

[6] = NCI Yeast Anticancer Drug Screen. Data for the mlh1 rad18 strain (AID 175); conditions: S. cerevisiae mlh1 rad18 strain growth inhibition, hits give high values; at 50.0 µM unless noted
Summary of the method: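 Growth inhibition of the yeast strain was measured after compound exposure and expressed relative to vehicle-treated controls. The strain carries defined defects in DNA damage repair.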

Measured: growth inhibition

CCN(CC)c1ccc(/C=C(\C)c2nc3ccc(C)cc3[nH]2)cc1
inactive: [1] -5.25% | [2] -10.7% | [3] 8.1% | [4] 1.8% | [5] -9.3% | [6] 3.45%

O=C(/C=C\c1ccc(Cl)c(Cl)c1)/C=C/c1ccc(Cl)c(Cl)c1
inactive: [1] 25.5% | [2] 4.75% | [3] 26.4% | [4] 9.55% | [5] 39% | [6] 16.6%

CC1SCc2nc3ccccc3n21 (stereo not given)
inactive: [1] 2.25% | [2] -10.8% | [3] 27.9% | [4] 12.1% | [5] 5.7% | [6] -35.5%

C[N+](C)(C)CC(O)C[N+](C)(C)C
inactive: [1] 12.1% | [2] 6.15% | [3] 3.6% | [4] -42.1% | [5] -3.5% | [6] 22.7%

CCC1CSC(NS(=O)(=O)c2ccc(N)cc2)=N1 (stereo not given)
inactive: [1] -18.4% | [2] -3.5% | [3] -0.7% | [4] -39% | [5] 2.15% | [6] 1.3%

Nc1ccccc1SC(CC(=O)c1ccc(-c2ccccc2)cc1)c1ccco1 (stereo not given)
inactive: [1] -18.4% | [2] -30.6% | [3] 17% | [4] -9.2% | [5] -7.6% | [6] -31.7%

CN(C)c1ccc(/C=C2\C[N+](C)(C)C/C(=C\c3ccc(N(C)C)cc3)C2=O)cc1
inactive: [1] 6.9% | [2] 3.4% | [3] 9.35% | [4] -2.55% | [5] -3.45% | [6] 32.8%

Nc1ccccc1S(=O)(=O)Nc1ccccc1
inactive: [1] 30.9% | [2] 18.9% | [3] 12.5% | [4] -10.3% | [5] -28.4% | [6] 21.4%

CCCCCCCCCCCCSC(=S)c1c(C)[nH]n(CCCCCCCCCCCC)c1=O
inactive: [1] 39.9% | [2] 25.9% | [3] 42.3% | [4] 26.2% | [5] 21.9% | [6] 12.8%

O=C1NCCCC1C(=O)Nc1cccc2c1NCCC2 (stereo not given)
inactive: [1] -10.2% | [2] -40.4% | [3] 0.95% | [4] -1.45% | [5] 39.6% | [6] -32.4%

CC(=O)N1C(Nc2cnc3ccccc3c2)CCN1c1ccccc1 (stereo not given)
inactive: [1] -31.4% | [2] -48.6% | [3] -13.8% | [4] 0.4% | [5] 1.25% | [6] -14%

O=NC1C(Br)C2CC1C1C(Br)C(Br)CC21 (stereo not given)
inactive: [1] 4.45% | [2] 5.95% | [3] 13.3% | [4] 0.15% | [5] -1.2% | [6] 6.7%

CCN(CC)c1ccc2cc(C(=O)Nc3ccccc3)c(=N)oc2c1
inactive: [1] 15.5% | [2] 5.45% | [3] 1.8% | [4] 13.7% | [5] -20.2% | [6] -39.1%

CCCN=C(N)C(C)=O
inactive: [1] 5.85% | [2] -4.9% | [3] -11.1% | [4] 4.85% | [5] 15.2% | [6] 2.1%

O=S(=O)(c1ccccn1)c1nc2ccccc2s1
inactive: [1] -1.75% | [2] 7.1% | [3] -0.45% | [4] 17.1% | [5] -2.8% | [6] 0.45%

COCc1ccccc1-n1nccc1S(C)=O (stereo not given)
inactive: [1] -10.9% | [2] 25.4% | [3] 1.8% | [4] 4.1% | [5] 3.25% | [6] -2.6%

CCCCC(CC)CCC(C)O (stereo not given)
inactive: [1] -6.75% | [2] -4.75% | [3] 25.6% | [4] -40.4% | [5] -16.8% | [6] -14.7%

Cc1cc(Cl)ccc1NC(=O)C1C(=O)N(c2ccc(Cl)cc2C)C(=O)/C1=N\N (stereo not given)
inactive: [1] 0.65% | [2] -31.4% | [3] 10.4% | [4] -18.9% | [5] -9.1% | [6] 9.7%

CCOC(=O)CC/C=N/Nc1ccc([N+](=O)[O-])cc1[N+](=O)[O-]
inactive: [1] 20.6% | [2] -14% | [3] 6.7% | [4] -45.5% | [5] 6.55% | [6] 0%

O/N=C1/C2CC3CC1(c1ccccc1)CC(/C3=N/O)/C2=N\O (stereo not given)
inactive: [1] 9.15% | [2] 17.3% | [3] -12.1% | [4] 0.35% | [5] -17.8% | [6] -4.75%
